Measurements as given in PubChem BioAssay AID434970 (Sanford-Burnham Center for Chemical Genomics, 2010).
The whole screen tested about 11,000 compounds, of which about 310 (2.8%) were called active. This is one part of a sample in which actives are shown more often than they occur. No stated cut-off is given here; in the data, active means activity change below about -85%; inactive means the rest.

test system: intestinal alkaline phosphatase [Mus musculus]; test: mouse intestinal phosphatase enzyme activation – biochemical, luminescence, single concentration, confirmation (AID 434970); details: purified mouse IAP, CDP-Star luminescence, 30 min, at 10 µM; activation factor: measured here: IAP activation factor, stronger effect = higher value; activity change, negative = activation: stronger effect = lower value

SMILES | activation factor | activity change, negative = activation
Cc1c(C(=O)Nc2ccc(Cl)cc2)c2ccccn2c1C(=O)c1ccccc1 | 1.02 | -1.8% (inactive)
O=C(CN1CCN(S(=O)(=O)c2ccc(Cl)cc2)CC1)NC(=O)NC1CCCCC1 | 0.929 | 7.05% (inactive)
COc1ccccc1[C@H]1C(c2ccccc2)=NN(c2ccccc2)[C@@H]1CO | 1.99 | -99.2% (active)
O=C(Nc1ccc(Br)cc1)Nc1ccccc1Cl | 1.39 | -39.4% (inactive)
COc1cc(NC(=S)NCCC(c2ccccc2)c2ccccc2)cc(OC)c1 | 3.28 | -228% (active)
Cc1nn(C/C(C#N)=N\O)c(C)[n+]1N | 0.961 | 3.9% (inactive)
COCCOC(=O)c1c(C)n(C)c2ccc(OC(=O)C3CC3)cc12 | 1.07 | -7.45% (inactive)
c1ccc(-c2cc3c(NCC4COc5ccccc5O4)ncnc3s2)cc1 (stereo not drawn) | 1.97 | -97.1% (active)
Cc1ccc(NC(=O)C(=O)NNC(=O)c2ccccc2C)cc1Cl | 0.889 | 11.1% (inactive)
CC(C)C(=O)Nc1ncc(C(F)(F)F)cc1Cl | 1.02 | -2.1% (inactive)
O=C(Nc1ccccc1)Nc1csc2ccccc12 | 2.08 | -108% (active)
C[C@]12c3[nH]c4cc(-c5ccco5)ccc4c3CCN1C(=O)[C@@H](CC(=O)NCCN1CCOCC1)C[C@@H]2C(=O)N1CCOCC1 | 0.997 | 0.25% (inactive)
Clc1ccccc1CN(Cc1ccco1)Cc1nnnn1C1CCCC1 | 1.07 | -7.45% (inactive)
COc1ccc2c(C)c(C(=O)O)oc2c1 | 0.933 | 6.65% (inactive)
COc1ccccc1CNC(=O)CCCOc1cc(=O)n(C)c2ccccc12 | 0.997 | 0.3% (inactive)
C[C@H](CO)N1C[C@H](C)[C@@H](CN(C)S(=O)(=O)c2ccccc2)Oc2ccc(NC(=O)NC3CCCCC3)cc2C1=O | 2.79 | -179% (active)
COc1cc2sc(-c3ccccc3OC)c(-c3ccc(OCCN4CCOCC4)cc3)c2cc1OC | 1 | -0.3% (inactive)
N#Cc1nc(-c2ccc(Cl)cc2)oc1NCc1ccco1 | 0.952 | 4.8% (inactive)
O=C(Nc1ccccc1)Nc1ccc(Cl)c(S(=O)(=O)N2CCOCC2)c1 | 1.53 | -53.4% (inactive)
Cc1cccc(-c2noc(CCC(=O)N3CCN(c4cc(C)ccc4C)CC3)n2)c1 | 0.938 | 6.25% (inactive)
CCOc1ccccc1N(CC(=O)Nc1ccc(C)cc1)S(C)(=O)=O | 0.98 | 2.05% (inactive)
Cn1nc(C(=O)Nc2cccc(C(F)(F)F)c2)ccc1=O | 1.13 | -12.9% (inactive)
Oc1ccccc1C1=NOC(O)(C(F)F)C1 (stereo not drawn) | 0.928 | 7.2% (inactive)
CNC(=O)CCC(=O)Nc1ccc(C(=O)OC)cc1 | 0.98 | 2.05% (inactive)
Cc1ccc(CNC(=O)c2cc(-c3ccccc3)nn2Cc2cc(C)no2)cc1 | 2.26 | -126% (active)
COc1ccc(/C=N/NC(=O)c2cc(-c3ccccc3OC)nc3ccccc23)cc1COC(C)=O | 0.929 | 7.05% (inactive)
COc1ccc2[nH]c3c(c2c1)CCN1C(=O)C(CC(=O)NC/C=C(\C)CCC=C(C)C)C[C@H](C(=O)N(C(C)C)C(C)C)[C@@]31C (stereo partly drawn) | 2 | -100% (active)
COc1ccc(OC)c(N)c1 | 0.877 | 12.3% (inactive)
COc1cccc(NC2=NC3(CCCCC3)N=C(N)N2)c1 | 1.5 | -50.5% (inactive)
